The source of these data is PubChem BioAssay.

Test [1] has as its system Wnt5a (protein binding on small-molecule microarray). The test can be described thus: Wnt5a binders on small-molecule microarray, primary screen, biophysical, 635/667 nm fluorescence (AID 1142).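 Note: fluorescence read at 667 nm with signal to noise per printed feature.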 Particulars: 635 nm fluorescence, higher = more signal.
The nature of test [2]: cell viability in Huh7 cells, primary screen, cytotoxicity control for HCV replication inhibitor project, CellTiter-Glo luminescence, basal, 48 h (AID 1143).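 Note: Huh7 hepatoma cells carrying a hepatitis C replication reporter with no stimulus; test concentration not given here.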 Particulars: Huh7 HCV replicon, higher = more signal, called active from +8 up or from −8 down.
Test [3] is described as follows: CREB reporter modulators without forskolin, primary screen, cell-based, PC12, CRE-LacZ reporter, unstimulated (AID 1145). Particulars: no forskolin, luminescence, 4.5 h, higher = more signal, called active from +8 up or from −8 down.
Test [4] in a line: CREB reporter modulators under forskolin, primary screen, cell-based, PC12, CRE-LacZ reporter, forskolin-stimulated (AID 1146).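 Note: PC12 cells with 6xCRE LacZ reporter stimulated by forskolin 10 µM; beta-galactosidase reporter signal reflecting CREB driven transcription.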 Particulars: luminescence, 4.5 h, higher = more signal, called active from +8 up or from −8 down.
The target of test [5] is Streptavidin (Streptomyces avidinii) (UniProt P22629). The test can be described thus: streptavidin binders on small-molecule microarray, primary screen, artefact control for SMM compound annotation, biophysical, 635/667 nm fluorescence (AID 1147).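 Note: signal reflects streptavidin binding to arrayed compounds as a control protein.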 Conditions: streptavidin binding, higher = more signal.
Test [6] is described as follows: small-molecule binders of probe aInhba, primary screen, biochemical, small-molecule microarray, 635/667 nm fluorescence (AID 1148).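 Note: score merges 667nm spot fluorescence with signal-to-noise for antibody binding to printed compounds.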 Conditions: higher = more signal.
Test [7] has as its target Torsin-1A (Homo sapiens) (UniProt O14656). The test can be described thus: torsin A binders from cell lysate, primary screen, small-molecule microarray, wild-type, 635/667 nm (AID 1149). Conditions: COS7 hTOR1A-WT lysate, 635 nm fluorescence, higher = more signal.
Test [8] has the same target. The test can be described thus: small-molecule binders of mutant TOR1A in lysate, primary screen, cell lysate, small-molecule microarray, COS7 lysate, 635/667 nm fluorescence (AID 1150).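 Note: score pools 667 nm emission and signal to noise measuring lysate protein binding.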 Conditions: COS7 hTOR1A mutant lysate, 635 nm fluorescence, higher = more signal.
Test [9] deals with Sonic hedgehog protein (Shh). The test can be described thus: small-molecule binders of Shh protein, primary screen, biochemical, small-molecule microarray, 635/667 nm fluorescence (AID 1151).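 Note: Shh protein binding to compounds spotted on small-molecule microarray slides; score combines spot fluorescence intensity with signal-to-noise across triplicate slides.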 Conditions: small-molecule microarray binding, 635 nm fluorescence; higher = more signal.

The structures appear in SMILES notation. The source made the active and inactive calls.

Streptavidin (Streptomyces avidinii), sequence (P22629 whole entry, looked up): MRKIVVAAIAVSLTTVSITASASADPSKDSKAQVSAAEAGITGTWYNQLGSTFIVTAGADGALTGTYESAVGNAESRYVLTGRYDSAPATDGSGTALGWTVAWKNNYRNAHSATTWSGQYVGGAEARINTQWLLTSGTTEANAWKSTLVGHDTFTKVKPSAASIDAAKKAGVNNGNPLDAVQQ
Torsin-1A (Homo sapiens), sequence (O14656 whole entry, looked up): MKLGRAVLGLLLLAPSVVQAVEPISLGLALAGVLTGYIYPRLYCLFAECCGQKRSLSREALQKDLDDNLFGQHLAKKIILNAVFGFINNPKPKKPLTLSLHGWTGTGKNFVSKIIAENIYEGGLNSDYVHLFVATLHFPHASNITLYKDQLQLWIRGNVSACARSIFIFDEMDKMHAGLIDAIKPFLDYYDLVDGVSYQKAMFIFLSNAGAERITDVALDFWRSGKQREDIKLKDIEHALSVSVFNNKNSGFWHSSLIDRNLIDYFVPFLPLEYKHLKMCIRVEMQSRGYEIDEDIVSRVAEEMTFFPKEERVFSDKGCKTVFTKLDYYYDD

Take `C=CCc1cccc([C@H]2N[C@H](C(=O)O)CC[C@@H]2C)c1`: the composite z-score in [1] was 0.023; in test [5], -0.0599; in [6] it was -0.101; with Torsin-1A (Homo sapiens) [7] it was 0.352; in the test with Torsin-1A (Homo sapiens) [8] it was 0.122; in test [9] it was 1.54. The z-score in [2] is 0.0815 (inactive); in test [3] it was 1.46 (inactive); in [4] it was -0.675 (inactive).

Regarding `COCCOC(=O)N1C(=O)[C@@]2(c3cc(C#CCNC(N)=O)ccc31)[C@H](c1ccc(OCCO)cc1)N1[C@H](c3ccccc3)[C@H](c3ccccc3)OC(=O)[C@H]1[C@@H]2C(=O)Nc1nc2ccccc2s1`, the composite z-score in test [1] is 0.483; in [5], 0.422; in test [6] it was -0.224; with Torsin-1A (Homo sapiens) [7], 0.72; with Torsin-1A (Homo sapiens) [8] it was 0.471; in test [9] it was 1.6. Also, the z-score in test [2] is -1.6 (inactive); in test [3], 0.627 (inactive); in test [4], -1.2 (inactive).

For `C[C@@H]1CC[C@H]2C(=O)N3[C@@H](CC[C@@H](C)[C@@H]3c3cccc(N4CCOCC4)c3)C(=O)N2[C@H]1c1cccc(Br)c1`, the composite z-score in test [1] turned out to be 0.205; in test [5], 0.63; in test [6], 0.0561; with Torsin-1A (Homo sapiens) [7] it was 0.472; in the test with Torsin-1A (Homo sapiens) [8] it was 0.418; in test [9], 0.994. For the same compound, the values for the z-score in test [2], in test [3] and in test [4] were -0.167 (inactive), 4.71 (inactive) and -0.902 (inactive), respectively.

On to `O=C1c2ccccc2[C@](Cc2ccccc2I)(C(=O)NCC(F)(F)F)[C@H](c2ccc(CO)cc2)N1Cc1ccccc1C(F)(F)F`, for which the composite z-score was 0.12 in [1]; 0.59 in test [5]; -0.268 in test [6]; 0.305 with Torsin-1A (Homo sapiens) [7]; 0.245 with Torsin-1A (Homo sapiens) [8]; 0.137 in test [9]. Also, the z-score in test [2] is -0.254 (inactive); in test [3], -0.438 (inactive); in [4], -0.112 (inactive).

`CO[C@H]1COC(=O)CC=C[C@H](C)[C@@H](OC)COC(=O)[C@H](Cc2ccccc2)NC(=O)CC=C[C@@H]1C`: the composite z-score was -0.359 in test [1]; -0.234 in [5]; -0.408 in test [6]; 0.45 with Torsin-1A (Homo sapiens) [7]; 0.593 in the test with Torsin-1A (Homo sapiens) [8]; 2.05 in test [9]. The z-score is -0.89 (inactive) in test [2], 0.248 (inactive) in [3] and -0.802 (inactive) in [4].

Take `CCC(=O)[C@]12O[C@@]3([C@@H]4C(=O)OCC[C@@H]41)N(Cc1ccccc1)C(C)=C(C(=O)OC)[C@@H](c1ccccc1)N3C2=O`: the composite z-score in [1] was -0.183; in test [5] it was -0.444; in [6], -0.0448; with Torsin-1A (Homo sapiens) [7] it was -0.453; with Torsin-1A (Homo sapiens) [8], -0.296; in test [9] it was 1.16. For the same compound, the values for the z-score in [2], in test [3] and in test [4] were -0.596 (inactive), 1.01 (inactive) and -1.32 (inactive), respectively.

Regarding `Cc1ccc(S[C@]2(C(=O)NCCCN(C)C)CC(=O)N(C3CCCCC3)[C@@H]2c2ccc(CO)cc2I)cc1`, the composite z-score was -0.056 in test [1]; -0.806 in [5]; -0.128 in test [6]; 0.0029 with Torsin-1A (Homo sapiens) [7]; 0.0812 with Torsin-1A (Homo sapiens) [8]; 0.0709 in test [9]. The values for the z-score in test [2], in [3] and in test [4] were -6.58 (inactive), -0.0243 (inactive) and 1.42 (inactive), respectively.

As for `O=C1OCC=C[C@H]2OC34C=CCN(Cc5ccccc5)C(=O)[C@H]3N(CCCCCO)C(=O)[C@@H]4[C@@H]12` (some centres undefined), the composite z-score is -0.341 in test [1]; -1.62 in test [5]; 0.0282 in test [6]; -0.391 in the test with Torsin-1A (Homo sapiens) [7]; -0.605 in the test with Torsin-1A (Homo sapiens) [8]; -1.09 in test [9]. For the same compound, the z-score in [2] is -2.93 (inactive); in test [3], -0.354 (inactive); in test [4] it was -0.679 (inactive).

For the compound `CCCC/C=C/[C@H]([C@@H](O)Cc1ccccc1)N(CC#Cc1ccccc1)Cc1ccccc1Br`, the composite z-score in [1] is -0.238; in test [5], -0.951; in test [6], -0.302; in the test with Torsin-1A (Homo sapiens) [7], -0.335; in the test with Torsin-1A (Homo sapiens) [8], -0.242; in test [9], -1.29. Besides, the results for the z-score in test [2], in test [3] and in [4] were -0.677 (inactive), -0.0534 (inactive) and -0.967 (inactive), respectively.

Regarding `COc1cc(CO)cc(I)c1O[C@H]1C=C(C(=O)NCCO)C[C@@H](NCCc2c[nH]c3ccccc23)[C@@H]1O`, the composite z-score in test [1] was 0.241; in [5], 0.0072; in [6] it was -0.0954; with Torsin-1A (Homo sapiens) [7], 0.75; with Torsin-1A (Homo sapiens) [8], 0.237; in [9], 0.888. The z-score was -3.34 (inactive) in test [2], 2.29 (inactive) in [3] and -2.33 (inactive) in test [4].

Turning to `C=CC[C@@]12N=C(c3ccc(OCCCO)cc3)O[C@@H]1c1ccccc1CN(Cc1ccccc1)C2=O`, the composite z-score in test [1] was 0.509; in [5], -0.0929; in test [6] it was 0.174; in the test with Torsin-1A (Homo sapiens) [7], 0.376; with Torsin-1A (Homo sapiens) [8], 0.294; in [9], 1.91. Moreover, the z-score in test [2] was -4.89 (inactive); in test [3], 2.16 (inactive); in test [4], -2.5 (inactive).

Consider `C=CCOC(=O)[C@@H]1[C@H]2C(=O)O[C@H](c3ccccc3)[C@H](c3ccccc3)N2[C@H](c2ccc(OCCOC(=O)[C@H]3C[C@H]4C(=O)N5CCC[C@H]5C(=O)N4[C@H]3c3ccc(O)cc3)cc2)[C@@]12C(=O)Nc1ccccc12`, for which the composite z-score in test [1] is 1.32; in test [5], 0.239; in [6] it was 1.03; with Torsin-1A (Homo sapiens) [7], 0.885; with Torsin-1A (Homo sapiens) [8] it was 0.283; in test [9], 1.68. In addition, the results for the z-score in test [2], in [3] and in test [4] were -3.23 (inactive), -0.402 (inactive) and -1.32 (inactive), respectively.

As to `O=[N+]([O-])c1ccc(C[n+]2ccc3ccc(O)cc3c2)o1`, the composite z-score worked out at 0.465 in test [1]; 1.29 in test [5]; 0.0857 in test [6]; 0.244 with Torsin-1A (Homo sapiens) [7]; 1.07 in the test with Torsin-1A (Homo sapiens) [8]; 0.841 in test [9]. For the same compound, the z-score was -0.893 (inactive) in test [2], -0.815 (inactive) in test [3] and -1.3 (inactive) in [4].

Take `CO[C@@H]1COC(=O)[C@@H]2CCCN2C(=O)CC=C[C@@H](C)[C@H](OC)COC(=O)[C@@H]2CCCN2C(=O)CC=C[C@H]1C`: the composite z-score is -0.137 in test [1]; -0.613 in test [5]; -0.179 in test [6]; 0.985 with Torsin-1A (Homo sapiens) [7]; 0.306 with Torsin-1A (Homo sapiens) [8]; 2.1 in [9]. Further, the z-score in test [2] was -0.381 (inactive); in [3], -0.292 (inactive); in [4], -0.559 (inactive).

As for `CCOC(=O)C[C@H]1[C@H](OC(=O)Cc2ccc3c(c2)OCO3)[C@@H](NC(=O)CC(C)C)c2cc(OCCCO)ccc2N1C(=O)c1ccccc1`, the composite z-score is 0.416 in test [1]; -0.195 in test [5]; 0.126 in test [6]; -0.155 with Torsin-1A (Homo sapiens) [7]; 0.287 with Torsin-1A (Homo sapiens) [8]; 0.526 in test [9]. The z-score in test [2] is -0.957 (inactive); in test [3] it was 0.162 (inactive); in [4], -1.48 (inactive).

Consider `CCOC(=O)[C@H]1C/C=C/C[C@H](C(=O)OCC)C(=O)O[C@H]2[C@@H](OC)O[C@H](CO)[C@@H](OC(=O)Nc3ccc(Br)cc3)[C@@H]2OC1=O`, for which the composite z-score in test [1] is 0.172; in [5], 0.521; in [6], -0.121; in the test with Torsin-1A (Homo sapiens) [7], 0.164; in the test with Torsin-1A (Homo sapiens) [8] it was -0.2; in test [9] it was 0.69. The z-score is -6.64 (inactive) in [2], -0.614 (inactive) in [3] and -1.23 (inactive) in test [4].
